Where a structure was tested more than once in an assay, its records may differ in their call. Calls of active or inactive are those of the source. Rule for the calls: active = hit-call score of the fitted dose curve at least 0.9, where 1 is the maximum; inactive = score below 0.9.

A short description of the assay: ATG_Ets_CIS: Attagene CIS-FACTORIAL HepG2 Assay for human Erythroblast Transformation Specific (ETS) (AID 2282941). The conditions noted are these: HepG2 ETS cis-reporter transcription, actives raise or lower the signal. As to the method: ATG_CIS is a cell-based, multiplexed-readout assay that uses HepG2, a human liver cell line, with measurements taken at 24 hours after chemical dosing in a 24-well plate.ATG_Ets_CIS is one of 52 assay component(s) measured or calculated from the ATG_CIS assay. It is designed to make measurements of mRNA induction, a form of inducible reporter, as detected with fluorescence intensity signals by Reverse transcription polymerase chain reaction (RT-PCR) and Capillary electrophoresis technology.Data from the assay component ATG_Ets_CIS was analyzed into 1 assay endpoint. This assay endpoint, ATG_Ets_CIS, was analyzed with bidirectional fitting relative to DMSO as the negative control and baseline of activity. Using a type of inducible reporter, measures of mRNA for gain or loss-of-signal activity can be used to understand the reporter gene at the transcription factor-level as they relate to the gene ETS1. Furthermore, this assay endpoint can be referred to as a primary readout, because this assay has produced multiple assay endpoints where this one serves a reporter gene function. To generalize the intended target to other relatable targets, this assay endpoint is annotated to the dna binding intended target family, where the subfamily is winged helix-turn-helix.
Human liver HepG2 cells are transiently transfected with multiple reporter transcription units (MRTUs) in 6-well plates using FuGene 6 reagent (Roche; 3 ml FuGene/1 mg DNA). The MRTU constructs are regulated by a cis-regulating element (promoter). […] A major difference between the CIS and TRANS system is that in CIS activities of endogenous TFs are measured, whereas the TRANS assay evaluates changes in activities of exogenous, chimeric NR-Gal4 proteins. […] At the end of 24 hour incubation, total RNA was isolated using TriZol reagent (Invitrogen). The isolated RNA is then reverse-transcribed using oligo(dT) primer and Mo-MLV reverse transcriptase (Invitrogen) with DNAse I (Ambion) treatment for 30 min. The one-tenth of the produced cDNA was amplified by PCR using Taq DNA polymerase (Invitrogen) and two reporter sequence-specific primers. The PCR products were fluorescently labeled by primer extension with 6-arboxyfluorescein (6-FAM) 5'-labeled reporter sequence-specific primer (2 min at 95 C, 20 s at 68 C and 10 min at 72 C) and these products were digested with 5U of HpaI (New England Biolabs) for 2h at 37 C. The fragments were purified using Qiaquick PCR columns (Qiagen), analyzed on an ABI 3130xL genetic analyzer (Applied Biosystems) with peak positions identified by using a set of X-rhodamine (ROX)-labeled MapMarker1000 molecular weight standards (BioVentures). The raw capillary electrophoresis data was processed using Attagraph software (Attagene).
For the molecule `CCC(=C(c1ccc(O)cc1)c1ccc(OCCN(C)C)cc1)c1ccccc1`, the molecule was called inactive.
For `Oc1cccc(O)c1`, the call was inactive.
As a reminder, the AC50 is the concentration at which the activity in the assay is half-maximal. Consider `CC#C[C@]1(O)CC[C@H]2[C@@H]3CCC4=CC(=O)CCC4=C3[C@@H](c3ccc(N(C)C)cc3)C[C@@]21C`, for which the outcome was inactive and the concentration at half-maximal activity (AC50) is 8.92 µM (active).
For `CCOC(=O)CC(O)(CC(=O)OCC)C(=O)OCC`, the call was inactive.
As for `C=C(C)C(=O)OCCC(F)(F)C(F)(F)C(F)(F)C(F)(F)C(F)(F)C(F)(F)F`, the call was inactive.
With `CCCCC[C@H](O)CC(=O)CCc1ccc(O)c(OC)c1`, the outcome was inactive.
For the molecule `CCCCCCC(=O)O`, the result was inactive.
In the case of `Cc1cc(C)c(O)c(C)c1`, the call was inactive.
On to `CCCCC(CC)COC(=O)CCCCC(=O)OCc1ccccc1` (stereo not given), for which the outcome was inactive.
As to `O=[N+]([O-])c1ccc(O)cc1`, the result was inactive.
Take `COCC(C)O` (stereo not given): the result was inactive.
On the same count and under the same terms, the entry for `NCC(F)(F)C(F)(F)C(F)(F)C(F)(F)C(F)(F)C(F)(F)C(F)(F)F` is “inactive”; for `O=C1OC2(c3ccccc31)c1cc(Br)c(O)c(Br)c1Oc1c2cc(Br)c(O)c1Br` it is “inactive”; for `CN1CCN(c2ccccc2/C=C2\SCCN(c3ccc(Cl)c(Cl)c3)C2=O)CC1` it is “inactive”.
Still for that read-out and setting: with `CN1CCC[C@H]1c1cccnc1` the entry was “inactive”; with `COCC(C)OCC(C)O` (stereo not given), “inactive”; with `CCCCCCCC(=O)O`, “inactive”.
On to `Cc1ccc(S(=O)(=O)O)c(C)c1`, for which the result was inactive.
As to `O=C(O)Cc1cc(I)c(Oc2cc(I)c(O)c(I)c2)c(I)c1`, the molecule was classed as inactive and the concentration at half-maximal activity (AC50) was 38.1 µM (active).
On to `CCCOC(=O)c1ccc(O)cc1`, for which the molecule was classed as inactive.
In the case of `CC(C)(C)c1ccc(O)c(C(C)(C)C)c1`, the result was inactive.
As to `CN(C)C=O`, the molecule was classed as inactive.
For the molecule `O=C(O)c1ccccc1C(c1ccc(O)cc1)c1ccc(O)cc1`, the call was inactive.
Take `CC[C@H](c1ccc(O)cc1)[C@@H](CC)c1ccc(O)cc1`: the result was inactive.
Turning to `CCCCCCCCCCCCCC[N+](C)(C)C`, the molecule was classed as inactive.
Take `Cc1oc(-c2ccccc2)nc1CCOc1ccc(C[C@H](Nc2ccccc2C(=O)c2ccccc2)C(=O)O)cc1`: the molecule was called inactive.
Take `Oc1cc2ccccc2c2ccccc12`: the call was inactive.
Still for that read-out and setting: with `CC(C)(C)c1cc(C(C)(C)C)c(O)c(C(C)(C)C)c1` the entry was “inactive”.
On to `CCCOc1sc(C(=O)N2CCC(c3cc(CN)ccc3F)CC2)c(C)c1Br`, for which the outcome was inactive.
For `CCC(C)(C)C1CCC(O)CC1` (stereo not given), the molecule was classed as inactive.
For `CCCCCCCCCCCCCCCS(=O)(=O)Oc1ccccc1`, the call was inactive.
Turning to `CC(C)(C)CC(C)(C)c1ccc(O)c(-n2nc3ccccc3n2)c1`, the call was inactive.
Turning to `Nc1cccc2c(N)cccc12`, the call was inactive.
Regarding `COc1ccc([N+](=O)[O-])cc1N`, the result was inactive.
Regarding `CC(C)(C)c1cccc(C(C)(C)C)c1O`, the concentration at half-maximal activity (AC50) was 166 µM (active).
On to `CC(C)CCCCCCOC(=O)CCCCC(=O)OCCCCCCC(C)C`, for which the outcome was inactive.
Same read-out and setting: the entry for `c1ccc2c(c1)Cc1ccccc1-2` is “inactive”; for `CC(O)C(=O)O` (stereo not given) it is “inactive”.

Source of the values: PubChem BioAssay (EPA / NIEHS).
